From PubChem BioAssay come the findings set out here.

Activity calls are given as the source filed them.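 The calls were made as follows, unless noted: active = inhibition above 20% together with a positive visual image hit; inconclusive = visual image hit but inhibition not above 20%; inactive = no visual image hit.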

The nature of the first experiment: inhibitors of TNFa-induced NFkB p65 translocation, primary screen, imaging, HUVEC, MLSMR starter and 10KST1 sets (AID 438).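 Also: compound added about 3h40 before a 20 min TNFalpha stimulation.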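 As to inhibition: signal is the nuclear over cytoplasmic p65 intensity ratio per well.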 The note with it: HUVEC TNFa-induced p65 nuclear translocation; cell count: measured here: nuclei count (cytotoxicity indicator), at 2.08 µM; inhibition: at 2 µM, stronger effect = higher value, 0% TNFa-plus-vehicle, 100% no-TNFa wells.
Take `Cc1cc(=O)oc2c(CN3CCN(C)CC3)c(O)c(Cl)cc12`: the inhibition – broadly, the drop in the measured response relative to a control, in per cent – was -13.9% (inactive) and the cell count came out at 494.
The matching figures for `C1CNCCNCCNCCN1`: -6.4% (inactive) and 566.
Take `CC(C(=O)O)c1ccc(-c2ccccc2)c(F)c1` (stereo not drawn): the inhibition was -7.8% (inactive) and the cell count was 557.
The matching figures for `Cc1c(C)c2cc(Cl)c(O)c(CN3CCCCC3)c2oc1=O`: 1.3% (inactive) and 393.
Taken in the same sequence, the figures for `Cc1oc2nc(SCCCC(=O)NCCCO)nc(N)c2c1C` were -4.5% (inactive) and 507.
`CCN(CC)CCNC(=O)c1ccc(NC(C)=O)cc1`: the inhibition was -5.5% (inactive) and the cell count is 497.
For `CCCC(=O)N1c2ccccc2NC2=C(C(=O)CCC2)C1c1ccc(F)cc1` (stereo not drawn), the inhibition was -9.6% (inactive) and the cell count amounted to 593.
On to `COC(=O)CC1SC(=O)NC1=O` (stereo not drawn), for which the cell count was 552 and the inhibition is -6.8% (inactive).
Taken in the same sequence, the figures for `Cc1cc(OCC(=O)Nc2ccc3oc(-c4ccncc4)nc3c2)ccc1Cl` were 485 and -6.9% (inactive).
For the compound `CCn1cc(C(=O)O)c(=O)c2cc(F)c(N3CCNCC3)nc21`, the inhibition was -1.9% (inactive) and the cell count was 528.
Turning to `COc1ccc(C(=O)Cn2c(N3CCCCC3)nc3c2c(=O)n(C)c(=O)n3C)cc1OC`, the cell count came to 537 and the inhibition was 4.7% (inactive).
Taken in the same sequence, the figures for `C=CCn1c(=S)[nH]c2nc3c(cc2c1=O)COC(C)(C)C3` were 590 and -2.3% (inactive).
As to `Cc1cccc(N(CC(O)CN(C)C)S(=O)(=O)c2ccccc2)c1` (stereo not drawn), the cell count turned out to be 660 and the inhibition is -8.8% (inactive).
The matching figures for `c1ccc(-c2nnc(OCCN3CCOCC3)c3ccccc23)cc1`: 493 and -3.3% (inactive).
`C[C@@H]1CCC[C@H](C)N1NC(=O)c1ccc(Cl)c(S(N)(=O)=O)c1`: the cell count was 625 and the inhibition is 7.2% (inactive).
With `CCN(CC)CCN1C(=O)C(O)=C(C(=O)c2ccco2)C1c1ccccn1` (stereo not drawn), the cell count was found to be 439 and the inhibition was -6.3% (inactive).
Taken in the same sequence, the figures for `CCC1CCCCN1c1nc(-c2ccncc2)nc2ccccc12` (stereo not drawn) were 503 and 0.5% (inactive).
Taken in the same sequence, the figures for `CN1c2ccccc2-c2nc3ccccc3n2C1c1ccco1` (stereo not drawn) were 385 and -3.7% (inactive).

The nature of another experiment: reduction of polyQ htt aggregates in cells – imaging, exon1htt(103Q)mCFP cells, high-content imaging, primary screen (AID 483;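 active = visual image review flags a hit and inhibition of aggregation exceeds 20%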;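 also: compound exposure lasted 3 days before fixation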;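 as to nuclei count: percent of the per-plate median nuclei count of sample wells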). Conditions: exon1htt(103Q)mCFP cell line, aggregate imaging, at 2 µM; inhibition of aggregation: stronger effect = higher value; nuclei count: measured here: cell count, toxicity.
Consider `Cc1cc(=O)oc2c(CN3CCN(C)CC3)c(O)c(Cl)cc12`, for which the inhibition of aggregation is 0.1% (inactive) and the nuclei count was 101%.
Consider `C1CNCCNCCNCCN1`, for which the nuclei count is 109% and the inhibition of aggregation is 12.4% (inactive).
Regarding `CC(C(=O)O)c1ccc(-c2ccccc2)c(F)c1` (stereo not drawn), the nuclei count was 101% and the inhibition of aggregation is -18.5% (inactive).
Taken in the same sequence, the figures for `Cc1c(C)c2cc(Cl)c(O)c(CN3CCCCC3)c2oc1=O` were 100% and -11.8% (inactive).
For `Cc1oc2nc(SCCCC(=O)NCCCO)nc(N)c2c1C`, the inhibition of aggregation is 21.9% (inactive) and the nuclei count came out at 90.5%.
Taken in the same sequence, the figures for `CCN(CC)CCNC(=O)c1ccc(NC(C)=O)cc1` were -5.6% (inactive) and 94.5%.
As to `CCCC(=O)N1c2ccccc2NC2=C(C(=O)CCC2)C1c1ccc(F)cc1` (stereo not drawn), the nuclei count was determined as 124% and the inhibition of aggregation was 3.9% (inactive).
Taken in the same sequence, the figures for `COC(=O)CC1SC(=O)NC1=O` (stereo not drawn) were 110% and 26.4% (inactive).
The matching figures for `Cc1cc(OCC(=O)Nc2ccc3oc(-c4ccncc4)nc3c2)ccc1Cl`: 100% and -19.2% (inactive).
The matching figures for `CCn1cc(C(=O)O)c(=O)c2cc(F)c(N3CCNCC3)nc21`: 88.6% and -5% (inactive).
Take `COc1ccc(C(=O)Cn2c(N3CCCCC3)nc3c2c(=O)n(C)c(=O)n3C)cc1OC`: the inhibition of aggregation was 12.9% (inactive) and the nuclei count stood at 90.8%.
The matching figures for `C=CCn1c(=S)[nH]c2nc3c(cc2c1=O)COC(C)(C)C3`: 0.9% (inactive) and 109%.
Taken in the same sequence, the figures for `c1ccc(-c2nnc(OCCN3CCOCC3)c3ccccc23)cc1` were 18.6% (inactive) and 114%.
For `C[C@@H]1CCC[C@H](C)N1NC(=O)c1ccc(Cl)c(S(N)(=O)=O)c1`, the nuclei count worked out at 108% and the inhibition of aggregation was 0.7% (inactive).
Regarding `CCN(CC)CCN1C(=O)C(O)=C(C(=O)c2ccco2)C1c1ccccn1` (stereo not drawn), the nuclei count turned out to be 89.2% and the inhibition of aggregation is 16.5% (inactive).
As to `CCC1CCCCN1c1nc(-c2ccncc2)nc2ccccc12` (stereo not drawn), the inhibition of aggregation was 7.3% (inactive) and the nuclei count was determined as 91.9%.
